Results taken from PubChem BioAssay (NCATS).
Records with an inconclusive call do not appear. Entries that show only a call come without a potency. The source made the active and inactive calls. Unless noted, calls come from the whole dose curve; as a rule, active = well fitted curve in the direction sought with a large enough effect; inconclusive = small, poorly fitted or top-dose-only effect, or another doubt; inactive = no such curve, though single readings can be large; an effect the other way counts as inactive or inconclusive.

Legend:
[1] = Cellular Toxicity (caspase-3) SHSY5Y (AID 657); note: potency is the fitted concentration of half-maximal effect
Method in brief: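 Luminescent Caspase-Glo 3/7 read-out, 1 hr room temperature, follows 16 hours of compound treatment of SH-SY5Y cells at 37 °C. Normalization: DMSO basal, 10 uM staurosporine as 100%; AC50 values from Hill-equation concentration-response fits.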

[2] = Cellular Toxicity (caspase-3) BJ (AID 658)
Method in brief: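 Caspase-Glo 3/7 luminescence, read 1 hr after reagent at room temperature, in normal BJ fibroblasts exposed 16 hours at 37 °C. AC50 values from Hill-equation concentration-response, scaled between DMSO basal and 10 uM staurosporine as 100%.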

[3] = MultiTox-Fluor Cytotoxicity Assay - LYMP1-001 - Live Cells (AID 947); note: potency is the fitted concentration of half-maximal effect
[4] = Cell Viability - LYMP1-002 - Assay at 16 hr (AID 948); note: potency is the fitted concentration of half-maximal effect
Method in brief: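 ATP luminescence (CellTiter-Glo) was measured after 16 hr compound exposure at 37 C of 2500 lymphoblastoid LYMP1-002 cells per well. Concentration-response curves were fitted with the Hill equation to give AC50.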

[5] = Cell Viability - LYMP1-003 - Assay at 40 hr (AID 964); note: nearly all actives have a fitted effect of over 60% in size; note: potency is the fitted concentration of half-maximal effect
Method in brief: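 Viability is taken as cellular ATP, read by CellTiter-Glo luminescence after 40 h of compound exposure at 37 C. Cells: human lymphoblastoid line LYMP1-003 at 2500/well; AC50 values derived by Hill-equation fitting of concentration-response data.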

[6] = Cell Viability - LYMP2-005 (AID 967); note: potency is the fitted concentration of half-maximal effect
Method in brief: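 LYMP2-005 human lymphoblastoid cells (2500/well) were treated with compounds for 24 h at 37 C. Intracellular ATP was then measured by CellTiter-Glo luminescence after 30 min at room temperature. AC50 values came from Hill-equation fits of qHTS concentration-response data.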

[7] = Cell Viability - LYMP2-009 (AID 968); note: nearly all actives have a fitted effect of over 55% in size; note: potency is the fitted concentration of half-maximal effect
[8] = Cell Viability - LYMP2-011 (AID 969); note: nearly all actives have a fitted effect of over 60% in size; note: potency is the fitted concentration of half-maximal effect
Method in brief: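 Cytotoxicity qHTS with ATP content as read-out: lymphoblastoid cells (2500/well) exposed to compound for 24 h at 37 C, then luciferase luminescence measured. Concentration-response data fitted with the standard Hill equation to give AC50.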

[9] = Cell Viability - LYMP2-017 (AID 972); note: nearly all actives have a fitted effect of over 55% in size; note: potency is the fitted concentration of half-maximal effect
Method in brief: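 CellTiter-Glo luminescence (cellular ATP, 30 min RT) measured cytotoxicity after 24 hr compound treatment at 37 C. Cells were a human lymphoblastoid line, LYMP2-017, plated at 2500/well and incubated 5 hr first; concentration-response fitted with Hill equation for AC50.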

[10] = Cell Viability - LYMP2-021 (AID 974); note: nearly all actives have a fitted effect of over 55% in size; note: potency is the fitted concentration of half-maximal effect
Method in brief: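 AC50 values come from Hill-equation fits to CellTiter-Glo luminescence (ATP content), read after 24 hour compound exposure at 37 C of 2500 LYMP2-021 lymphoblastoid cells/well; tetraoctylammonium bromide as positive control.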

[11] = Cell Viability - LYMP2-023 (AID 975); note: nearly all actives have a fitted effect of over 55% in size; note: potency is the fitted concentration of half-maximal effect
Method in brief: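 Intracellular ATP, read by CellTiter-Glo luminescence, reports viability after 24 hr compound exposure at 37 C. 2500 lymphoblastoid cells/well (LYMP2-023) seeded 5 hr beforehand; Hill fits give AC50; positive control tetraoctylammonium bromide.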

[12] = Cell Viability - LYMP2-025 (AID 976); note: potency is the fitted concentration of half-maximal effect
Method in brief: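 Cytotoxicity read as loss of intracellular ATP (luciferase luminescence) after 24 h compound treatment at 37 C. Uses LYMP2-025 lymphoblastoid cells in 1536-well format; Hill-equation modelling gives AC50; tetraoctylammonium bromide as positive control.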

[13] = Cell Viability - LYMP2-007 (AID 979);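 note: cells exposed to compound for 24 h before reading; nearly all actives have a fitted effect of over 60% in size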; note: potency is the fitted concentration of half-maximal effect
Method in brief: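 AC50 values come from Hill-equation fits of luminescent intracellular ATP (CellTiter-Glo, 30 min, room temperature) following 24 h compound exposure at 37 C. Cells: LYMP2-007 lymphoblastoid line, 2500 per well, in complete culture medium.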

[14] = Cell Viability - LYMP2-012 (AID 982); note: potency is the fitted concentration of half-maximal effect
[15] = Cell Viability - LYMP2-020 (AID 986); note: nearly all actives have a fitted effect of over 55% in size; note: potency is the fitted concentration of half-maximal effect
Method in brief: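 Cytotoxicity in qHTS format: luminescent ATP readout from CellTiter-Glo after 24 h compound exposure at 37 C in complete medium. LYMP2-020 lymphoblastoid cells were seeded at 2500/well; concentration-response data fitted to the Hill equation for AC50.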

[16] = Cell Viability - LYMP1-002 - Assay at 24 hr (AID 993); note: potency is the fitted concentration of half-maximal effect
Method in brief: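 qHTS cytotoxicity at 24 h: CellTiter-Glo ATP luminescence in lymphoblastoid line LYMP1-002 incubated with compound at 37 °C. Concentration-response modeled with the Hill equation for AC50; tetraoctylammonium bromide served as positive control.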

[17] = Cell Viability - LYMP1-002 - Assay at 40 hr (AID 994); note: nearly all actives have a fitted effect of over 60% in size; note: potency is the fitted concentration of half-maximal effect
Method in brief: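 Cytotoxicity was read as loss of cellular ATP (CellTiter-Glo luminescence) after 40 hr compound exposure at 37 C of 2500 LYMP1-002 lymphoblastoid cells per well. Concentration-response data were fitted with the standard Hill equation to give AC50.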

[18] = biological target: Voltage-gated inwardly rectifying potassium channel KCNH2 (Homo sapiens) (UniProt Q12809); experiment: qHTS Assay for Small Molecule Inhibitors of the Human hERG Channel Activity (AID 588834);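 note: lower thallium flux fluorescence means stronger hERG block; nearly all actives have a fitted effect of over 50% in size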; note: potency is the fitted concentration of half-maximal effect
Voltage-gated inwardly rectifying potassium channel KCNH2 (Homo sapiens), sequence (Q12809 whole entry, looked up): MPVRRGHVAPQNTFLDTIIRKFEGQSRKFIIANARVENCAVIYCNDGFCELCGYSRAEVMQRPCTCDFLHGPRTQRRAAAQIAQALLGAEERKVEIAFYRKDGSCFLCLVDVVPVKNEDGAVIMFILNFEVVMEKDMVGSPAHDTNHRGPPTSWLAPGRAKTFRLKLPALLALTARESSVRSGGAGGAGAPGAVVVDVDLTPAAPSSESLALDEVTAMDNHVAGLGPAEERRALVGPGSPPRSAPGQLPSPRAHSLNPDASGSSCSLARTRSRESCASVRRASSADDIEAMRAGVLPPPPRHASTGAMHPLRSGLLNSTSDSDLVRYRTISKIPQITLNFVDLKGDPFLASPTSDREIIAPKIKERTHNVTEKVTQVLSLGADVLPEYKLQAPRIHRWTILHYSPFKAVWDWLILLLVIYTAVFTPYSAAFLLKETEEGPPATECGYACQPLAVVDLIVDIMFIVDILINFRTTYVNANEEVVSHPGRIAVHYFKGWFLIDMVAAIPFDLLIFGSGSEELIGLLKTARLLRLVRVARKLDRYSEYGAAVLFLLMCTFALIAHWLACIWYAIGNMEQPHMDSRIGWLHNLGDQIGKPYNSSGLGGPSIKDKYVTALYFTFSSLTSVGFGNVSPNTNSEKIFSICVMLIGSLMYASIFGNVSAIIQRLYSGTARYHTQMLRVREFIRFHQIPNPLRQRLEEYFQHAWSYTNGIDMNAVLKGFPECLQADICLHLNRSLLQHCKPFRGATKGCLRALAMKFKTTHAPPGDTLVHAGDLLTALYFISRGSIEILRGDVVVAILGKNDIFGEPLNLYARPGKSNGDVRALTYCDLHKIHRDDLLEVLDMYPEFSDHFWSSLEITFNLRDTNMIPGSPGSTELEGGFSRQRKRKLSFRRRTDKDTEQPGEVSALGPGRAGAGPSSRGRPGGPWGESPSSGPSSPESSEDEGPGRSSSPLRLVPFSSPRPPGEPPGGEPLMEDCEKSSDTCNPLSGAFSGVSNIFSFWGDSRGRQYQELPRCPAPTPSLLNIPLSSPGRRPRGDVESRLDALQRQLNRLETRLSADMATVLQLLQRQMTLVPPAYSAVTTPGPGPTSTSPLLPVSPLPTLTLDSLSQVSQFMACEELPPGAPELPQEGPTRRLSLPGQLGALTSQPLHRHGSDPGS
Method in brief: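 hERG block measured as reduced thallium-dye (FluxOR) fluorescence after stimulation buffer addition, read over 2 min. Cells were hERG-BacMam-transduced U2OS exposed to compound ~10 min […]; concentration-response fitted with Hill equation for AC50.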

[19] = qHTS assay for small molecule disruptors of the mitochondrial membrane potential - 5 hr assay (AID 651755; calls by dose curve; note: nearly all actives have a fitted effect of over 40% in size; note: potency is the fitted concentration of half-maximal effect)
Method in brief: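 Membrane-potential dye readout: red aggregate (540 ex/590 em) versus green monomer (490 ex/535 em) fluorescence after 30 min dye loading, following 5 hr compound exposure at 37C of overnight-plated HepG2 cells.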

[20] = qHTS assay for small molecule antagonists of the retinoid-related orphan receptor gamma (ROR-gamma) signaling pathway - cell viability counter screen (AID 720652; active = well fitted curve in the direction sought with a large enough effect in the repeat runs; an effect the other way counts as inactive or inconclusive;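 note: compound exposure lasted 16 hr before ATP read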; note: potency is the fitted concentration of half-maximal effect)
Method in brief: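 Cytotoxicity counter screen: intracellular ATP (CellTiter-Glo luminescence) measured in the doxycycline-induced CHO RORE-luciferase reporter line after 16 hr compound exposure at 37 C, 5% CO2.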

SMILES | Potency [1] | outcome [2] | Potency [3] | Potency [4] | Potency [5] | Potency [6] | Potency [7] | Potency [8] | Potency [9] | Potency [10] | Potency [11] | Potency [12] | Potency [13] | Potency [14] | Potency [15] | Potency [16] | Potency [17] | Potency [18] | Potency [19] | Potency [20]
FC(F)(F)c1ccc(Cl)cc1 | inactive | inactive | inactive | inactive | inactive | inactive | inactive | inactive | inactive | inactive | inactive | inactive | inactive | inactive | inactive | inactive | inactive | inactive | inactive | inactive
Oc1c(Br)c(Br)c(Br)c(Br)c1Br | inactive | inactive | inactive | inactive | inactive | inactive | inactive | inactive | inactive | inactive | inactive | inactive | – | inactive | inactive | inactive | inactive | inactive | 33.5 µM (active) | inactive
O=[N+]([O-])C(Br)Br | inactive | inactive | inactive | inactive | inactive | 25.1 µM (active) | 12.6 µM (active) | 12.6 µM (active) | 7.94 µM (active) | 10 µM (active) | 12.6 µM (active) | 20 µM (active) | 10 µM (active) | 12.6 µM (active) | 12.6 µM (active) | inactive | inactive | 50.1 µM (active) | inactive | 18.8 µM (active)
[Cd+2].[Cl-].[Cl-] | inactive | inactive | – | – | 15.8 µM (active) | – | – | – | – | – | – | – | 39.8 µM (active) | – | – | – | – | – | inactive | 21.1 µM (active)
ClC1=C(Cl)C2(Cl)C3C(Cl)C(Cl)CC3C1(Cl)C2(Cl)Cl (stereo not drawn) | – | inactive | – | – | – | inactive | inactive | inactive | – | inactive | – | inactive | – | inactive | – | inactive | – | 35.5 µM (active) | inactive | 66.8 µM (active)
CC(=O)[O-].CC(=O)[O-].O.O.[Cd+2] | inactive | inactive | inactive | inactive | – | 31.6 µM (active) | – | – | inactive | 50.1 µM (active) | inactive | inactive | 39.8 µM (active) | – | – | inactive | inactive | – | inactive | 8.41 µM (active)
c1ccc2cc3c(cc2c1)-c1cccc2cccc-3c12 | inactive | inactive | inactive | inactive | inactive | inactive | inactive | inactive | inactive | inactive | inactive | inactive | inactive | inactive | inactive | inactive | inactive | inactive | 6.68 µM (active) | inactive
N#CSCSC#N | – | inactive | 39.8 µM (active) | 31.6 µM (active) | 39.8 µM (active) | 5.01 µM (active) | 5.01 µM (active) | 6.31 µM (active) | 5.01 µM (active) | 5.01 µM (active) | 6.31 µM (active) | 10 µM (active) | 6.31 µM (active) | 5.01 µM (active) | 5.01 µM (active) | 12.6 µM (active) | 31.6 µM (active) | 31.6 µM (active) | inactive | 9.44 µM (active)
Clc1ccc(C(c2ccc(Cl)cc2)C(Cl)Cl)cc1 | 50.1 µM (active) | inactive | – | – | 79.4 µM (active) | inactive | inactive | inactive | inactive | inactive | inactive | inactive | inactive | inactive | inactive | – | 50.1 µM (active) | 22.4 µM (active) | 66.8 µM (active) | –
O=[N+]([O-])c1cc(C(F)(F)F)cc([N+](=O)[O-])c1Cl | inactive | – | inactive | inactive | inactive | inactive | 31.6 µM (active) | 39.8 µM (active) | 31.6 µM (active) | 31.6 µM (active) | 39.8 µM (active) | 50.1 µM (active) | 39.8 µM (active) | 31.6 µM (active) | 31.6 µM (active) | inactive | inactive | inactive | inactive | 66.8 µM (active)
C#CCO | inactive | inactive | inactive | inactive | inactive | inactive | inactive | inactive | inactive | inactive | inactive | inactive | inactive | inactive | inactive | inactive | inactive | inactive | – | inactive
C[C@@H]1CC[C@@]2(OC1)O[C@H]1[C@@H](O)[C@H]3[C@@H]4CC[C@H]5C[C@@H](O[C@@H]6O[C@H](CO)[C@H](O[C@@H]7O[C@H](CO)[C@@H](O)[C@H](O[C@@H]8OC[C@@H](O)[C@H](O)[C@H]8O)[C@H]7O[C@@H]7O[C@H](CO)[C@@H](O)[C@H](O[C@@H]8O[C@H](CO)[C@@H](O)[C@H](O)[C@H]8O)[C@H]7O)[C@H](O)[C@H]6O)[C@H](O)C[C@]5(C)[C@H]4CC[C@]3(C)[C@H]1[C@@H]2C | inactive | inactive | 12.6 µM (active) | 10 µM (active) | 7.94 µM (active) | 15.8 µM (active) | 12.6 µM (active) | 20 µM (active) | 25.1 µM (active) | 15.8 µM (active) | 25.1 µM (active) | 25.1 µM (active) | 25.1 µM (active) | 15.8 µM (active) | 12.6 µM (active) | 7.94 µM (active) | 7.94 µM (active) | 25.1 µM (active) | 26.6 µM (active) | 11.9 µM (active)
